Screens deposited in PubChem by National Center for Advancing Translational Sciences (NCATS).
A selection: hits, their analogues and other compounds. The true share with any hit is near 5.7%.
L3MBTL1 inh – L3MBTL1 (human) inhibition; Q9Y468; AlphaScreen L3MBTL1–H3K9me1 peptide binding; Potency, µM (titrated, usually from 57.1 µM), for inactives: top-dose activity, negative = inhibition, usual class: inhibitors; 0.66% of 230,000 active; AID 485360; also: potency is read from the fitted curve at half-maximal effect; % is scaled to controls: 0 for no effect and ±100 for the full control effect; nearly all actives have a fitted effect of over 60% in size
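L3MBTL1 (50 nM) pre-complexed 30 min with biotinylated H3(1-15)K9me1 peptide (75 nM), then compounds added for 30 min at room temperature; AlphaScreen streptavidin donor/nickel chelate acceptor beads (10 ug/mL final) read after 30 min dark incubation.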
PI5P4Ka inh – PI5P4K alpha (human) kinase inhibition; AID 652105; P48426; max response, %; 1.2% of 330,000 active; PI5P4Kalpha enzyme, ADP-Glo luminescence, 60 min; active compounds read low; active = max response of -50% or lower; inconclusive = between -30% and -50%; inactive = -30% or higher; also: value at the top dose of about 77 µM; % is scaled to controls: 0 for no effect and ±100 for the full control effect
Target sequence (P48426 whole entry, looked up): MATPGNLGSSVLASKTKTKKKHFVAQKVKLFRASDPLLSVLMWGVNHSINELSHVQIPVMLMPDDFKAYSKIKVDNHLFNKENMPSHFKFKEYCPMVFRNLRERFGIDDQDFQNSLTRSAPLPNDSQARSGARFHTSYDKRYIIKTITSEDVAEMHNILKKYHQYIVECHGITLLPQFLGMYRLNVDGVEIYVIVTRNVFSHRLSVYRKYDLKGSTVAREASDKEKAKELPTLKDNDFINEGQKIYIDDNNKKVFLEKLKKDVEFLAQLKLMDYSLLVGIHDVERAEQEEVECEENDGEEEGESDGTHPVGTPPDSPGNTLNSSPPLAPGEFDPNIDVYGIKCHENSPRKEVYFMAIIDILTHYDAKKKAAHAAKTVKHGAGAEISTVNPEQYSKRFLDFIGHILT
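Controls without substrate or without enzyme flank wells where PI5P4Kalpha converts substrate using 5 microM ATP (final). Incubation lasts 60 minutes at room temperature; ADP formed is read by ADP-Glo luminescence.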
HP1b chromo inh – blocks HP1-beta chromodomain binding to methylated histone tails | P83916 | AlphaScreen HP1-beta / biotin-H3K9me3 peptide binding | Potency, µM (doses to about 114 µM), for the others: top-dose activity change, negative = inhibition, actives largely listed as inhibitors | 0.56% of 390,000 active; also: potency is read from the fitted curve at half-maximal effect; nearly all actives have a fitted effect of over 70% in size
Target sequence (P83916 whole entry, looked up): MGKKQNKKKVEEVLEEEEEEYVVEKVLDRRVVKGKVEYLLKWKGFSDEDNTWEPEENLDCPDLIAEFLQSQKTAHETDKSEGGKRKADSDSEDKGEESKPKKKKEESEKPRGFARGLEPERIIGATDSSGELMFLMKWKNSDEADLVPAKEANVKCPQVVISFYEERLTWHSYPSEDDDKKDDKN
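HP1-beta protein (50 nM final) preincubated 30 min at room temperature with biotinylated H3(1-18)K9me3 peptide (50 nM) in PBS pH 7.4, 0.01% Tween-20, then compound added for 30 min. AlphaScreen streptavidin donor/nickel chelate acceptor beads (10 ug/mL final), 30 min dark, luminescence read.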
BAZ2B block – blocks human BAZ2B. Q9UIF8. Potency, µM (highest dose often 114 µM), for the others: top-dose activity change, negative = inhibition, actives largely listed as inhibitors. AlphaScreen BAZ2B-H3K14Ac peptide displacement. AID 504333. 4.4% of 360,000 active; also: potency is read from the fitted curve at half-maximal effect; % is scaled to controls: 0 for no effect and ±100 for the full control effect; nearly all actives have a fitted effect of over 60% in size
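AlphaScreen displacement: compounds (up to 110uM) incubated 30 min at room temperature with a preformed 50 nM BAZ2B/50 nM biotinylated H3K14Ac peptide complex in PBS pH 7.4 with Tween-20. Donor and acceptor beads at 10 ug/mL final added, 20 min light-protected before reading.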
JMJD2E inh – JMJD2E (human) inhibition | AID 2147 | Potency, µM (titrated, usually from 57.1 µM), inactives show top-dose activity change, negative = inhibition, most hits filed as inhibitors | B2RXH2 | JMJD2E catalytic domain, FDH-coupled NADH fluorescence (FDH is formaldehyde dehydrogenase) | 1.6% of 230,000 active; active = well fitted inhibition curve with a large enough effect, not every such curve was filed as active; inconclusive = small, poorly fitted or top-dose-only effect, or another doubt; inactive = no such curve, though single readings can be large or run the other way;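 also: potency is read from the fitted curve at half-maximal effect; 0% = wells with enzyme and -100% = buffer wells without enzyme; nearly all actives have a fitted effect of over 50% in size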
JMJD2A Tudor – JMJD2A Tudor domain (human) inhibition; AlphaScreen JMJD2A-Tudor / H3K4me3 peptide binding; 4.4% of 390,000 active; O75164; Potency, µM (series often up to 114 µM), for the others: top-dose activity change, negative = inhibition, most hits filed as inhibitors; also: potency is read from the fitted curve at half-maximal effect; % is scaled to controls: 0 for no effect and ±100 for the full control effect; nearly all actives have a fitted effect of over 50% in size
Starred values were filed as active, the others as inactive; [ ] = remark or other dose. Unless noted, calls follow the shape of the dose curve; as a rule, active = well fitted inhibition curve with a large enough effect; inconclusive = small, poorly fitted or top-dose-only effect; inactive = no such curve, though single readings can be large or run the other way.

How did Cn1ncc2c(N3CCN(c4ccc(F)cc4)CC3)ncnc21 do in these assays?
HP1b chromo inh: -6%; BAZ2B block: 79µM*; JMJD2A Tudor: -26%

What do the screens show for `COc1ccccc1NS(=O)(=O)c1ccc(-c2cnc(C3CC3)o2)cc1`?
PI5P4Ka inh: 2; HP1b chromo inh: 16%; BAZ2B block: inconclusive; JMJD2A Tudor: -11%

Results for Cc1cccc(OCCCN2CCCCCC2)c1 ?
L3MBTL1 inh: 52%[11.4 µM]; HP1b chromo inh: inconclusive; BAZ2B block: 79µM*; JMJD2E inh: inconclusive; JMJD2A Tudor: 7.9µM*

How did CN(CC(=O)O)Cc1nc2ccccc2[nH]1 do in these assays?
HP1b chromo inh: 32%; BAZ2B block: 20µM*; JMJD2E inh: -26%; JMJD2A Tudor: -71%

How did C#CCOCCOCCOCCNc1nc(N2CCN(C(=O)[C@H]([C@@H](C)CC)n3cc(CCCCN)nn3)CC2)nc(N2CCN(C(=O)[C@H](CCCCN)n3cc(CCCC)nn3)CC2)n1 do in these assays?
L3MBTL1 inh: 7%; PI5P4Ka inh: 18; HP1b chromo inh: 10%; BAZ2B block: -1%; JMJD2A Tudor: -22%

What do the screens show for `Cc1ccc(NC(=O)c2oc3ccccc3c2NC(=O)C2CCCCC2)cc1`?
HP1b chromo inh: 84%; BAZ2B block: 21%; JMJD2A Tudor: 79µM*

What do the screens show for `C[C@@H]1O[C@@H](OC2C(O)C(OCCc3ccc(O)c(O)c3)OC(CO)C2OC(=O)/C=C/c2ccc(O)c(O)c2)[C@H](O)[C@H](O)[C@H]1O` (stereo partly specified)?
L3MBTL1 inh: inconclusive; BAZ2B block: 32µM*

What do the screens show for `COc1cccc(CNc2cccc3cccnc23)c1O`?
L3MBTL1 inh: -10%; HP1b chromo inh: -7%; BAZ2B block: inconclusive; JMJD2E inh: -2%; JMJD2A Tudor: 45µM*

How did COc1ccc(/C=N/NC(=O)c2ccccc2O)cc1Cn1cc([N+](=O)[O-])cn1 do in these assays?
L3MBTL1 inh: 8%; PI5P4Ka inh: -6; HP1b chromo inh: 29%; BAZ2B block: -4%; JMJD2E inh: inconclusive; JMJD2A Tudor: -6%[11.4 µM]

How did O=C(N/N=C/c1ccc2ncccc2c1)c1ccco1 do in these assays?
L3MBTL1 inh: 2%; PI5P4Ka inh: -77*; HP1b chromo inh: 2%; BAZ2B block: -16%; JMJD2E inh: -3%; JMJD2A Tudor: 79µM*

How did Cc1nc2[nH]c(=O)n(O)c(=O)c2s1 do in these assays?
PI5P4Ka inh: -6; HP1b chromo inh: 8%; JMJD2A Tudor: 7.9µM*

What do the screens show for `COc1ccccc1OCCOCCOc1c(C)cc(C)cc1Br`?
L3MBTL1 inh: 70%; PI5P4Ka inh: 21; HP1b chromo inh: 278%; BAZ2B block: 137%; JMJD2E inh: -3%; JMJD2A Tudor: 86%

Results for COc1ccc(C(=O)Nc2ccc(N3CCCCCC3)cc2)cc1S(=O)(=O)N1CCOCC1 ?
L3MBTL1 inh: inconclusive; PI5P4Ka inh: 1; HP1b chromo inh: inconclusive; BAZ2B block: 28µM*; JMJD2A Tudor: 7.1µM*

How did COc1ccc(-c2csc(NC(=O)CSc3n[nH]c(N)n3)n2)cc1 do in these assays?
L3MBTL1 inh: inconclusive; PI5P4Ka inh: -9; HP1b chromo inh: 79µM*; BAZ2B block: -8%; JMJD2E inh: inconclusive; JMJD2A Tudor: 10µM*

Results for O=C(O)COn1c(-c2ccccc2)nc2ccc([N+](=O)[O-])cc21 ?
L3MBTL1 inh: inconclusive; PI5P4Ka inh: inconclusive; HP1b chromo inh: 11%; BAZ2B block: 50µM*; JMJD2E inh: -6%; JMJD2A Tudor: inconclusive

How did CCOC(=O)C1CCCN(Cc2cc(OC)c(O)c(OC)c2)C1 (stereo unspecified) do in these assays?
L3MBTL1 inh: 3%; HP1b chromo inh: -54%; BAZ2B block: inconclusive; JMJD2E inh: -27%; JMJD2A Tudor: 2.2µM*

How did CCc1nc(N2CCN(CC(=O)NCC3CCCO3)CC2)c(C#N)c2c1COC(C)(C)C2 (stereo unspecified) do in these assays?
PI5P4Ka inh: -2; HP1b chromo inh: 33%; BAZ2B block: 50µM*; JMJD2A Tudor: -1%

How did C(=N\n1cnnc1)/c1cccc(Oc2ccccc2)c1 do in these assays?
PI5P4Ka inh: 0; HP1b chromo inh: 1%; BAZ2B block: -10%; JMJD2E inh: -1%; JMJD2A Tudor: -8%

What do the screens show for `COc1cccc(CNC(=O)COC(=O)CCCNC(=O)c2ccc(Cl)cc2)c1`?
L3MBTL1 inh: 0%; PI5P4Ka inh: -7; HP1b chromo inh: 20%; BAZ2B block: 8%; JMJD2A Tudor: -14%

Results for COc1cc(CN2CCN(C(=O)CC(C)C)CC2)cc(OC)c1OC ?
L3MBTL1 inh: -9%; PI5P4Ka inh: 2; HP1b chromo inh: inconclusive; BAZ2B block: 28µM*; JMJD2E inh: inconclusive; JMJD2A Tudor: 6.3µM*

Results for CC1CC(C)(C)CC2(C1)NC(=O)N(CC(=O)Nc1cc(C(F)(F)F)ccc1N1CCCCC1)C2=O (stereo unspecified) ?
PI5P4Ka inh: -27; HP1b chromo inh: 30%; JMJD2A Tudor: -17%

Results for COc1ccc(C(=O)NCCS(=O)(=O)N2CCc3ccccc3C2)cc1OC ?
L3MBTL1 inh: 10%; PI5P4Ka inh: -4; HP1b chromo inh: 34%; BAZ2B block: -1%; JMJD2A Tudor: 7%

What do the screens show for `Cc1c(C)c2ccc(OCC(=O)NCCCn3ccnc3)cc2oc1=O`?
PI5P4Ka inh: 10; HP1b chromo inh: 42%; BAZ2B block: -17%[57.1 µM]; JMJD2A Tudor: 22µM*

Results for Cc1c(C#N)c(O)n(CCO)c(=O)c1N=Nc1ccc(S(N)(=O)=O)cc1 ?
PI5P4Ka inh: -20; HP1b chromo inh: 32%; BAZ2B block: 79µM*; JMJD2E inh: -18%; JMJD2A Tudor: -10%

What do the screens show for `Cc1cc(OCC(=O)N(Cc2ccc(N(C)C)cc2)CC2CCCO2)ccc1Cl` (stereo unspecified)?
HP1b chromo inh: inconclusive; BAZ2B block: 28µM*; JMJD2A Tudor: 35µM*

How did Cc1ccc(Nc2nc(C)cc(C)n2)c(C(=O)O)c1 do in these assays?
HP1b chromo inh: -9%; BAZ2B block: 0%; JMJD2A Tudor: 0%

Results for O=C1CCc2cc(S(=O)(=O)Nc3ccc(Cl)c(Cl)c3)ccc2N1 ?
JMJD2A Tudor: -13%

Results for O=C(Cn1c(SCc2cccc(F)c2)nc2cccnc21)Nc1ccc(F)c(Cl)c1 ?
HP1b chromo inh: 18%; BAZ2B block: -1%; JMJD2A Tudor: -3%
